Common to all, as to parameters: species or system human, MV4-11 + K-562 + COLO205 + SK-N-BE2 + OVCAR-8
One assay concerns CSNK1A1. Conditions: read-out: apparent Kd, compound concentrations: 100 nM and 1000 nM (sheet 'Samples'), n = 1.
A further assay has as its system CSNK1D. Particulars: read-out: apparent Kd, compound concentrations: 100 nM and 1000 nM (sheet 'Samples'), n = 1.
In another assay the test system is CSNK1E. Particulars: read-out: apparent Kd, compound concentrations: 100 nM and 1000 nM (sheet 'Samples'), n = 1.
In another assay the test system is MAPK11. Particulars: read-out: apparent Kd; compound concentrations: 100 nM and 1000 nM (sheet 'Samples'), CATDS: 9.0675457178051394E-2; n = 1.
Another assay relates to MAPK14. Conditions: read-out: apparent Kd, compound concentrations: 100 nM and 1000 nM (sheet 'Samples'), n = 1.
The subject of a further assay is MAPKAPK2. Particulars: read-out: apparent Kd, compound concentrations: 100 nM and 1000 nM (sheet 'Samples'), n = 1.
The next assay relates to RIPK2. Conditions: read-out: apparent Kd; compound concentrations: 100 nM and 1000 nM (sheet 'Samples'), CATDS: 0.10111059470888201; n = 1.
The next assay concerns MYLK3. Conditions: read-out: apparent Kd; compound concentrations: 100 nM and 1000 nM (sheet 'Samples'), CATDS: 0.254967092830167; n = 1.
A further assay has as its system PKN2. Particulars: read-out: apparent Kd; compound concentrations: 100 nM and 1000 nM (sheet 'Samples'), CATDS: 0.232185519076441; n = 1.
The test system of another assay is TP53RK. Particulars: read-out: apparent Kd; compound concentrations: 100 nM and 1000 nM (sheet 'Samples'), CATDS: 0.27535936863047; n = 1.
The test system of another assay is CLK4. Conditions: read-out: apparent Kd, n = 1.
In the next assay the test system is CSNK2A1;CSNK2A3. Particulars: read-out: apparent Kd, n = 1.
In another assay the test system is CSNK2A2. Particulars: read-out: apparent Kd; compound concentrations: 100 nM and 1000 nM (sheet 'Samples'), CATDS: 0.32436684951211903; n = 1.
In another assay the test system is DYRK1A. Conditions: read-out: apparent Kd, n = 1.
A further assay concerns MAPK9. Conditions: read-out: apparent Kd; compound concentrations: 100 nM and 1000 nM (sheet 'Samples'), CATDS: 0.114122400306413; n = 1.
A further assay relates to FER. Particulars: read-out: apparent Kd; compound concentrations:100 nM and 1000 nM (sheet 'Samples'); n = 1.
Another assay deals with FES. Conditions: read-out: apparent Kd; compound concentrations:100 nM and 1000 nM (sheet 'Samples'); n = 1.
The next assay relates to GRK6. Conditions: read-out: apparent Kd; compound concentrations:100 nM and 1000 nM (sheet 'Samples'); n = 1.
A further assay has as its system IGF1R. Particulars: read-out: apparent Kd; compound concentrations: 100 nM and 1000 nM (sheet 'Samples'), CATDS: 0.29362976208520802; n = 1.
Another assay concerns INSR. Particulars: read-out: apparent Kd; compound concentrations:100 nM and 1000 nM (sheet 'Samples'); n = 1.
In a further assay the test system is PIM1. Conditions: read-out: apparent Kd; compound concentrations:100 nM and 1000 nM (sheet 'Samples'); n = 1.
The test system of another assay is PIM2. Particulars: read-out: apparent Kd; compound concentrations:100 nM and 1000 nM (sheet 'Samples'); n = 1.
The next assay deals with TNK1. Conditions: read-out: apparent Kd; compound concentrations:100 nM and 1000 nM (sheet 'Samples'); n = 1.
The next assay has as its system CLK2. Particulars: read-out: apparent Kd; compound concentrations: 100 nM and 1000 nM (sheet 'Samples'), CATDS: 1; n = 1.
For the next assay, the system named is CLK1. Particulars: read-out: apparent Kd; compound concentrations:100 nM and 1000 nM (sheet 'Samples'); n = 1.
A further assay concerns GSK3B. Particulars: read-out: apparent Kd; compound concentrations:100 nM and 1000 nM (sheet 'Samples'); n = 1.
[1] abbreviates: compound concentrations:100 nM and 1000 nM (sheet 'Samples').

Read-outs that look alike come from different tables or passages of the source.

Regarding `CC1(C)CC(n2cnc(-c3ccc(F)cc3)c2-c2ccnc(N)n2)CC(C)(C)N1` [SB-221466], the potency estimated from few doses was 694 nM in the assay on CSNK1A1 (CATDS: 9.6046167396209803E-2); 37.6 nM with CSNK1D (CATDS: 0.25228114630202902); 65.4 nM in the assay with CSNK1E (CATDS: 0.19281480161649001); 958 nM with MAPK11; 18.8 nM in the assay with MAPK14 (CATDS: 0.38213111916194098); 89.6 nM in the assay on MAPKAPK2 (CATDS: 0.16941172485113901). Also, the potency estimated from few doses in the assay on RIPK2 was 537 nM.

For the compound `Cc1ccc(-c2cc3c(NC(=O)C4CC4)ncnc3o2)cc1` [GW819230X], the potency estimated from few doses was 2130 nM in the assay on CSNK1A1 (CATDS: 0.241580521879566), 1910 nM in the assay on MYLK3, 2320 nM in the assay with PKN2 and 1650 nM in the assay with TP53RK.

As for `N=C1N=C(N)S/C1=C\c1ccc2ncccc2c1` [RO4509407-000], the potency estimated from few doses in the assay with CLK4 (compound concentrations: 100 nM and 1000 nM (sheet 'Samples'), CATDS: 0.20208548416979799) was 1310 nM; in the assay on CSNK2A1;CSNK2A3 (compound concentrations: 100 nM and 1000 nM (sheet 'Samples'), CATDS: 0.28521766566088902), 612 nM; in the assay on CSNK2A2, 488 nM; in the assay with DYRK1A (compound concentrations: 100 nM and 1000 nM (sheet 'Samples'), CATDS: 0.224085831089785), 1010 nM.

With `Fc1ccc(-c2ncn(CCCNCc3ccccc3)c2-c2ccncc2)cc1` [SB-210486], the potency estimated from few doses in the assay on CSNK1A1 (CATDS: 0.128304526213217) is 1360 nM; in the assay with CSNK1D (CATDS: 0.26868989903925999), 280 nM; in the assay on CSNK1E (CATDS: 0.162916255761588), 716 nM; in the assay with MAPK14 (CATDS: 0.19130895998185199), 509 nM; with MAPK9 it was 2070 nM; in the assay with MAPKAPK2 (CATDS: 0.22954264686774201) it was 363 nM.

As to `Cc1nccc(-c2c(-c3ccc(F)cc3)ncn2CCCN2CCOCC2)n1.Cl` [SB-282975-A], the potency estimated from few doses was 74.7 nM in the assay with CSNK1D (CATDS: 0.65749239951041605), 505 nM in the assay on CSNK1E (CATDS: 0.24800542383641), 1100 nM in the assay on MAPK14 (CATDS: 0.18964189775036899) and 1030 nM with MAPKAPK2 (CATDS: 0.19328139808162401).

As to `COc1cc2c(cc1Nc1nc(Nc3ccsc3C(N)=O)c3cc[nH]c3n1)N(C(=O)CN(C)C)CCC2(C)C` [GSK2163632A], the potency estimated from few doses with CLK4 (setting [1]) is 1180 nM; in the assay with CSNK2A1;CSNK2A3 (setting [1]), 1950 nM; in the assay with FER, 82.7 nM; in the assay on FES, 212 nM; with GRK6 it was 2050 nM; with IGF1R, 22 nM. For the same compound, the potency estimated from few doses in the assay on INSR was 6.22 nM; in the assay on PIM1, 647 nM; with PIM2, 1920 nM; in the assay on TNK1, 599 nM.

Take `FC(F)(F)c1cccc(Nc2nccc(-c3cnn4nc(-c5ccccc5)ccc34)n2)c1` [GW819077X]: the potency estimated from few doses with CLK2 was 960 nM.

As for `O=c1[nH]cc(-c2ccc(O)cc2)c2sc(-c3ccncc3)cc12` [GSK1033723A], the potency estimated from few doses in the assay on CLK1 was 471 nM; in the assay on CLK4 (setting [1]) it was 148 nM; with DYRK1A (setting [1]), 1550 nM; in the assay on GSK3B it was 1220 nM.

(Values after publication PMC11062922 (Nature Chemical Biology, 2023).)
